The nature of experiment [1]: inhibitors of TNFa-induced NFkB p65 translocation, primary screen, imaging, HUVEC, MLSMR starter and 10KST1 sets (AID 438;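 active = inhibition above 20% together with a positive visual image hit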;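 note: compound added about 3h40 before a 20 min TNFalpha stimulation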;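 for inhibition: signal is the nuclear over cytoplasmic p65 intensity ratio per well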). The following applies: HUVEC TNFa-induced p65 nuclear translocation; cell count: measured here: nuclei count (cytotoxicity indicator), at 2.08 µM; inhibition: at 2 µM, stronger effect = higher value, 0% TNFa-plus-vehicle, 100% no-TNFa wells.
A short description of experiment [2]: inhibitors of mutant huntingtin aggregation, primary screen, imaging, exon1htt(103Q)mCFP cells, high-content imaging (AID 483;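 active = visual image review flags a hit and inhibition of aggregation exceeds 20%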;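 note: compound exposure lasted 3 days before fixation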;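 for nuclei count: percent of the per-plate median nuclei count of sample wells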). The following applies: exon1htt(103Q)mCFP cell line, aggregate imaging, at 2 µM; inhibition of aggregation: stronger effect = higher value; nuclei count: measured here: cell count, toxicity.
The nature of experiment [3]: inhibitors of E-selectin induction by TNFa, primary screen, imaging, HUVEC, immunofluorescence, MLSMR starter and 10KST1 sets (AID 487;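 active = visually confirmed hit in the image check and inhibition above 20%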;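 for inhibition: signal is fraction of cell area covered by stained E-selectin grains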;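 for nuclei count: 100% = median nuclei count of all wells on the same plate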). The following applies: HUVEC TNFalpha-induced E-selectin immunofluorescence imaging, at 2 µM; inhibition: stronger effect = higher value; nuclei count: measured here: cell number, toxicity.
For experiment [4], the target named is Voltage-gated potassium channel subunit beta-2 (Rattus norvegicus) (UniProt P62483). Nature of the experiment: KvBeta enzyme negative modulators, primary screen, biochemical, NADPH fluorescence (AID 622;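 active = fluorescence slope higher than the sample average by over 3 SD, cut at about -0.22 in these data, passing the limit was not always enough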;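 note: slope of raw intensity against log time taken from 70 to 1610 s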). To be noted: recombinant KvBeta, 4-cyanobenzaldehyde reduction, at 10 µM, stronger effect = higher value.
Sequence of Voltage-gated potassium channel subunit beta-2 (Rattus norvegicus) (P62483 whole entry, looked up): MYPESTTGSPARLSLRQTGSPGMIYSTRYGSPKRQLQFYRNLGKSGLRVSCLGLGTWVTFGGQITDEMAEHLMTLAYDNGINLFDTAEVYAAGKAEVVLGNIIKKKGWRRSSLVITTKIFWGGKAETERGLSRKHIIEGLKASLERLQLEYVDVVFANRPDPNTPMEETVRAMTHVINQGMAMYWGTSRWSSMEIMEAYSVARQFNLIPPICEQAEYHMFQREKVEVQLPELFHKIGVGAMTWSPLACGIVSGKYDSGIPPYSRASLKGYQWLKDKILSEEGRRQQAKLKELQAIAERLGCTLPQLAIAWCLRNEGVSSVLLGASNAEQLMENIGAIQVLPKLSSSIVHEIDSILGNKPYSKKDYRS
Experiment [5] has the same target. Nature of the experiment: KvBeta positive modulators, primary screen, biochemical, NADPH fluorescence (AID 623;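 active = NADPH fluorescence slope more negative than the mean of all samples by about 3 SD, 99.7% confidence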;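 note: fluorescence intensity change per second fitted from 20 to 320 s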). The following applies: Recombinant KvBeta, NADPH fluorescence decrease slope, 10 min; at 10 µM; stronger effect = lower value.
The target of experiment [6] is Alpha-2C adrenergic receptor (Homo sapiens) (UniProt P18825). As to the kind of experiment: modulators of alpha2C/GIRK thallium flux, primary screen, cell-based, HEK293 alpha2C/GIRK1/2 (AID 624;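 active = fluorescence slope after compound addition differing from the mean of all screened samples at 99.7% confidence, in either direction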;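 note: slope of fluorescence ratio to pre-addition baseline per second over 15 to 24 s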). The following applies: thallium flux BTC fluorescence, at 10 µM, actives lie on both sides.
Sequence of Alpha-2C adrenergic receptor (Homo sapiens) (P18825 whole entry, looked up): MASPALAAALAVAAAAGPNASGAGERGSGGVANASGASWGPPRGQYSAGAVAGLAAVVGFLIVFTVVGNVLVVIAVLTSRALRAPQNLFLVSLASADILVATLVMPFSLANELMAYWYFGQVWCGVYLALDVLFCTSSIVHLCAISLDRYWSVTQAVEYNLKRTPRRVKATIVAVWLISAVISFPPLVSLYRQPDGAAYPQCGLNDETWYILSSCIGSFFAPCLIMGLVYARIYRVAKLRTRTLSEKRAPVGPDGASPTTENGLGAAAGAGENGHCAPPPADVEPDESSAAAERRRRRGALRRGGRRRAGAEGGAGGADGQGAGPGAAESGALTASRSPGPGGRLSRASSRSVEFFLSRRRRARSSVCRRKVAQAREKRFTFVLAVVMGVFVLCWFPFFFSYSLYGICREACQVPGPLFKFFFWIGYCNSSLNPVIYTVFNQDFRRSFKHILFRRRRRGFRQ
A short description of experiment [7]: inhibitors of Sendai virus-induced IRF3 signaling, primary screen, TLR/RLR signaling modifier project, cell-based, Sendai virus stimulus, luciferase, 10K MLSCN set (AID 602276;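 active = inhibition at or above 50% at 10 µM; inactive = inhibition below 50%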;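 note: firefly luciferase from ISG56 promoter only with Renilla not read in this screen; 0% = Sendai virus plus DMSO and 100% = medium plus DMSO without virus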). To be noted: HEK293 RL24 IRF3 luciferase reporter, at 10 µM, stronger effect = higher value.
Experiment [8] can be described thus: inhibitors of poly I:C-induced TLR3 signaling, primary screen, cell-based, poly I:C stimulus, luciferase, 10K MLSCN set (AID 602277). The following applies: HEK293-TLR3 RL24 IRF3 luciferase reporter, at 10 µM, stronger effect = higher value.

The source made the active and inactive calls.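 Rule for the calls, unless noted: active = inhibition of the reporter signal at or above 50%; inactive = inhibition below 50%.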

One may read the inhibition as the change of the read-out against control, counted positive when it falls. Regarding `Cc1onc(-c2c(Cl)cccc2Cl)c1C(=O)N1CCc2ccccc21`, the cell count in experiment [1] came to 696. Besides, the inhibition in experiment [1] was -5.8% (inactive); in experiment [3], -30.8% (inactive); in experiment [7] it was 23.7% (inactive); in experiment [8], 23.2% (inactive). Also, the inhibition of aggregation in experiment [2] is -0.7% (inactive). For the same compound, the nuclei count in experiment [2] came to 93.6%; in experiment [3], 92.5%. Moreover, in experiment [4], the fluorescence slope was -0.47 (inactive). For the same compound, the NADPH fluorescence slope in experiment [5] was -3.1e-05 (inactive). Moreover, the slope in experiment [6] was 0.00899 (inactive).
Consider `O=C(C1CCCN(S(=O)(=O)c2cccc3nonc23)C1)N1CCC(Cc2ccccc2)CC1` (centres undefined), for which, in experiment [1], the cell count worked out at 385. The inhibition was -11.2% (inactive) in experiment [1], 24.5% (inactive) in experiment [3], 7.74% (inactive) in experiment [7] and 25.7% (inactive) in experiment [8]. Moreover, the inhibition of aggregation in experiment [2] was 3% (inactive). For the same compound, the nuclei count in experiment [2] worked out at 101%; in experiment [3] it was 59.6%. In addition, in experiment [4], the fluorescence slope was -0.304 (inactive). Besides, the NADPH fluorescence slope in experiment [5] is -1e-05 (inactive). For the same compound, the slope in experiment [6] is 0.00394 (inactive).
Consider `COC(=O)c1cccc(NC(=O)CSc2nnc(COc3ccc(C#N)cc3)n2-c2ccccc2)c1`, for which the cell count in experiment [1] came to 599. Besides, the inhibition in experiment [1] was 3.7% (inactive); in experiment [3], -64.7% (inactive); in experiment [7] it was -22% (inactive); in experiment [8], -18.5% (inactive). Besides, the inhibition of aggregation in experiment [2] is -5.1% (inactive). Moreover, the results for the nuclei count in experiment [2] and in experiment [3] were 91.2% and 120%, respectively. For the same compound, the fluorescence slope in experiment [4] was -0.586 (inactive). Also, in experiment [5], the NADPH fluorescence slope was 4.9e-05 (inactive). For the same compound, the slope in experiment [6] was 0.00802 (inactive).
As to `Cc1cccc(-c2nnn(CC/C(N)=N/O)n2)c1`, the cell count in experiment [1] is 321. The inhibition in experiment [1] is -4.8% (inactive); in experiment [3], 25.6% (inactive); in experiment [7], 2.73% (inactive); in experiment [8] it was -10.7% (inactive). Moreover, the inhibition of aggregation in experiment [2] is -1.8% (inactive). The nuclei count amounted to 84.2% in experiment [2] and 90.5% in experiment [3]. In addition, the fluorescence slope in experiment [4] was -0.496 (inactive). Also, the NADPH fluorescence slope in experiment [5] is -2.1e-05 (inactive). The slope in experiment [6] is 0.00549 (inactive).
As to `O=c1[nH]c(SCc2ccccc2Cl)nc2c1CCCC2`, the cell count in experiment [1] was 447. The inhibition in experiment [1] was -14.3% (inactive); in experiment [3], -49.4% (inactive); in experiment [7], 10.6% (inactive); in experiment [8], 4.88% (inactive). In experiment [2], the inhibition of aggregation is 36.1% (inactive). The nuclei count in experiment [2] worked out at 77.2%; in experiment [3], 111%. The fluorescence slope in experiment [4] is -0.295 (inactive). For the same compound, in experiment [5], the NADPH fluorescence slope is -2.4e-06 (inactive). Also, the slope in experiment [6] is 0.00421 (inactive).
For the compound `CNC(=O)C1C2C=CC3(O2)C1C(=O)N(C1CC1)C3C(=O)NCc1ccc(OC)cc1` (centres undefined), in experiment [1], the cell count was 199. Moreover, the inhibition was 11.8% (inactive) in experiment [1], 41.6% (inactive) in experiment [3], 14.1% (inactive) in experiment [7] and 20.2% (inactive) in experiment [8]. Moreover, the inhibition of aggregation in experiment [2] was -5.5% (inactive). The values for the nuclei count in experiment [2] and in experiment [3] were 102% and 98.4%, respectively. In addition, the fluorescence slope in experiment [4] was -0.533 (inactive). Moreover, the NADPH fluorescence slope in experiment [5] is -3.2e-05 (inactive). Besides, the slope in experiment [6] was 0.00639 (inactive).
As to `CCCOC(=O)c1[nH]c2c(c1C)C(=O)CC(c1cc(OC)c(OC)c(OC)c1)C2` (centres undefined), in experiment [1], the cell count came to 803. In addition, the inhibition in experiment [1] is 1.2% (inactive); in experiment [3] it was -90.3% (inactive); in experiment [7] it was 0.863% (inactive); in experiment [8] it was -18.2% (inactive). Also, the inhibition of aggregation in experiment [2] is 2.2% (inactive). Also, the nuclei count in experiment [2] turned out to be 114%; in experiment [3] it was 118%. Further, the fluorescence slope in experiment [4] is -0.567 (inactive). The NADPH fluorescence slope in experiment [5] was -2.6e-05 (inactive). Besides, the slope in experiment [6] was 0.00599 (inactive).
On to `Cc1cc(C(=O)OCCO)c(C#N)c(N)n1`, for which the cell count in experiment [1] was 299. In addition, the inhibition in experiment [1] is 8.5% (inactive); in experiment [3] it was -31.1% (inactive); in experiment [7], 16.3% (inactive); in experiment [8], 18.4% (inactive). For the same compound, the inhibition of aggregation in experiment [2] was 9.5% (inactive). The nuclei count turned out to be 106% in experiment [2] and 128% in experiment [3]. Moreover, the fluorescence slope in experiment [4] is -0.132 (active). The NADPH fluorescence slope in experiment [5] was 1.2e-05 (inactive). The slope in experiment [6] was 0.00497 (inactive).
Turning to `O=C(Nc1nc(-c2cccs2)cs1)c1cccc(S(=O)(=O)N2CCCCC2)c1`, the cell count in experiment [1] turned out to be 503. Moreover, the inhibition is 0% (inactive) in experiment [1], -108% (inactive) in experiment [3], 6.17% (inactive) in experiment [7] and -7.26% (inactive) in experiment [8]. For the same compound, the inhibition of aggregation in experiment [2] was -5.4% (inactive). Moreover, the nuclei count in experiment [2] worked out at 110%; in experiment [3], 124%. Moreover, the fluorescence slope in experiment [4] was -0.479 (inactive). For the same compound, the NADPH fluorescence slope in experiment [5] was -2.5e-05 (inactive). In experiment [6], the slope was 0.00684 (inactive).
Turning to `COc1ccc(C(=O)N(CCN2CCOCC2)CC(=O)NC2CCCC2)cc1OC`, the cell count in experiment [1] came out at 402. Moreover, the inhibition was 0.5% (inactive) in experiment [1], -41.4% (inactive) in experiment [3], -8.79% (inactive) in experiment [7] and -6.82% (inactive) in experiment [8]. In addition, the inhibition of aggregation in experiment [2] was -20.8% (inactive). Also, the nuclei count in experiment [2] was 108%; in experiment [3], 109%. Moreover, the fluorescence slope in experiment [4] was -0.597 (inactive). Besides, the NADPH fluorescence slope in experiment [5] is -5.3e-05 (inactive). Further, in experiment [6], the slope was 0.00354 (inactive).
Regarding `Cc1ccc(C(c2nnnn2CCC(C)C)N2CCN(C)CC2)cc1` (centres undefined), the cell count in experiment [1] amounted to 417. In addition, the inhibition is 1% (inactive) in experiment [1], -73.9% (inactive) in experiment [3], 13.9% (inactive) in experiment [7] and -3.3% (inactive) in experiment [8]. In experiment [2], the inhibition of aggregation was 8.9% (inactive). Further, the results for the nuclei count in experiment [2] and in experiment [3] were 73.1% and 108%, respectively. In addition, the fluorescence slope in experiment [4] was -0.598 (inactive). Also, the NADPH fluorescence slope in experiment [5] was -4.8e-05 (inactive). Further, in experiment [6], the slope was 0.00252 (inactive).
With `NCc1cccc(-n2cccn2)c1`, in experiment [1], the cell count is 680. For the same compound, the inhibition in experiment [1] is -8.9% (inactive); in experiment [3], -25.7% (inactive); in experiment [7] it was -6.32% (inactive); in experiment [8] it was 6.04% (inactive). Also, the inhibition of aggregation in experiment [2] was 1.2% (inactive). Further, the nuclei count in experiment [2] worked out at 96.4%; in experiment [3] it was 115%. Also, the fluorescence slope in experiment [4] is -0.622 (inactive). In addition, the NADPH fluorescence slope in experiment [5] is 4.5e-06 (inactive). In addition, the slope in experiment [6] is 0.00555 (inactive).
Regarding `COC(=O)Nc1ccccc1C(=O)N1CCCCC1`, the cell count in experiment [1] worked out at 403. In addition, the inhibition was 9.9% (inactive) in experiment [1], -25.5% (inactive) in experiment [3], 6.49% (inactive) in experiment [7] and 13.9% (inactive) in experiment [8]. The inhibition of aggregation in experiment [2] is 4% (inactive). Also, the nuclei count was determined as 120% in experiment [2] and 112% in experiment [3]. In addition, in experiment [4], the fluorescence slope is -0.597 (inactive). For the same compound, the NADPH fluorescence slope in experiment [5] is -8.5e-07 (inactive). Besides, the slope in experiment [6] was 0.00473 (inactive).
`S=c1[nH]nc(Cc2ccccc2)n1-c1ccccc1`: the cell count in experiment [1] worked out at 664. Also, the inhibition in experiment [1] is -5.5% (inactive); in experiment [3], 14.9% (inactive); in experiment [7] it was 9.34% (inactive); in experiment [8] it was 20.2% (inactive). Further, in experiment [2], the inhibition of aggregation is -9.4% (inactive). The nuclei count in experiment [2] stood at 111%; in experiment [3] it was 106%. Besides, the fluorescence slope in experiment [4] is -0.367 (inactive). Moreover, in experiment [5], the NADPH fluorescence slope was -3.9e-05 (inactive). The slope in experiment [6] was 0.00525 (inactive).

For the origin of these results see PubChem BioAssay.
